Laboratory results taken from PubChem BioAssay (Tox21).
Records with an inconclusive call do not appear. Calls of active or inactive are those of the source. Unless noted, the call rests on the fitted dose curve.

Assays:
[1] = Nuclear factor erythroid 2-related factor 2/antioxidant responsive element (Nrf2/ARE) small molecule agonists: qHTS cell viability counter screen in human keratinocytes (AID 1919968; active means well fitted curve in the direction sought with a large enough effect in the repeat runs; an effect the other way counts as inactive or inconclusive; further: nearly all actives have a fitted effect of over 55% in size; further: potency means the concentration at half of the fitted maximal effect)
In short: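 Cells of the KeratinoSens line were plated at 1,500 per well and left for 5 h before compound transfer from DMSO stocks. After a 23 h incubation (37 C, 5% CO2), CellTiter-Fluor was added. Signal was taken as fluorescence intensity 1 h later.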

[2] = biological target: Gonadotropin-releasing hormone receptor (Homo sapiens) (UniProt P30968); assay: Human gonadotropin-releasing hormone receptor (GnRHR) small molecule agonists, calcium flux assay in GnRHR-HEK293 cells (AID 1920063); further: nearly all actives have a fitted effect of over 35% in size
Gonadotropin-releasing hormone receptor (Homo sapiens), sequence (P30968 whole entry, looked up): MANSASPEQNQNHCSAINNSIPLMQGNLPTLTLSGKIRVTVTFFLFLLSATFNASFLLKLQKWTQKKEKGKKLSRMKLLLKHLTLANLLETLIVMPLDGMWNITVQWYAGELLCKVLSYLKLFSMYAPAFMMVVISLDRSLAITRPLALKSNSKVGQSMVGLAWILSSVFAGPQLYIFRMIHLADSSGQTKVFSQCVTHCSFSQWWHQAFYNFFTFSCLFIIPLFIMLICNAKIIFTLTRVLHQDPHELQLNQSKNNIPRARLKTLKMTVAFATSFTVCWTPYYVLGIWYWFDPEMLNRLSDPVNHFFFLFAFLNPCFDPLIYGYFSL
In short: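 Compounds dissolved in DMSO are pin-transferred onto dye-loaded GnRHR-HEK293 cells, which were seeded 18 h before at 37 C/5% CO2. Calcium signal is read as fluorescence intensity at 1 s intervals for 3 min.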

[3] = biological target: KiSS-1 receptor (Homo sapiens) (UniProt Q969F8); assay: Human kisspeptin (KISS1R) small molecule agonists, calcium flux assay in KISS1R-HEK293 cells (AID 1920064; active means well fitted curve in the direction sought with a large enough effect in the repeat runs; an effect the other way counts as inactive or inconclusive)
KiSS-1 receptor (Homo sapiens), sequence (Q969F8 whole entry, looked up): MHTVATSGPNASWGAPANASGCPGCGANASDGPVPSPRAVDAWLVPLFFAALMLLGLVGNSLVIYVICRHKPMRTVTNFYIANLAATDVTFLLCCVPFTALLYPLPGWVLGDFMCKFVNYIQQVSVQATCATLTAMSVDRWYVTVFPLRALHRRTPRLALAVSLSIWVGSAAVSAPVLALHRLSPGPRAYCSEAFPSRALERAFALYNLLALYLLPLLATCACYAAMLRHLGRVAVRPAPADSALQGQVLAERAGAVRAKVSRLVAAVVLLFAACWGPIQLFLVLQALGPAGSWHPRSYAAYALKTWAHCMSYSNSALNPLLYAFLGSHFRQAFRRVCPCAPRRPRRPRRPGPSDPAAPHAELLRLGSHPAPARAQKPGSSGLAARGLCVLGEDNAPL
In short: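 Cell line: HEK293, stable human KISS1R. Dye loading 1 h at 37 C after 18 h culture. Read: kinetic fluorescence, 480/540 nm, 3 min at 1 s intervals.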

[4] = G protein-coupled receptor (GPCR) small molecule agonists, calcium flux assay: HEK293 wild type cell line counter screen (AID 1920065)
In short: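 Tox21 10K compounds, 15 concentrations each in triplicate, pin-transferred in DMSO onto dye-loaded cells; kinetic read at 480/540 nm for 3 min, 1 s intervals.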

[5] = p53 small molecule agonists, cell-based qHTS assay with human liver microsomes (AID 1963577)
In short: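 Fluorescence of the beta-lactamase reporter in p53RE-bla cells, detected with LiveBLAzer substrate (2 h, room temperature, dark), served as the read-out after 16 h compound exposure at 37 C with human liver microsomes and NADPH, each 0.5 mg/mL final.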

[6] = p53 small molecule agonists, cell-based qHTS assay with rat liver microsomes (AID 1963578)
In short: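 Cells carrying a p53 response element–beta-lactamase reporter were plated and rested 5 h, then dosed with compound in DMSO plus rat liver microsomes and NADPH, each at 0.5 mg/mL final. After 16 h at 37 C, LiveBLAzer substrate was added for 2 h.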

[7] = p53 small molecule agonists, cell-based qHTS assay with rat liver microsomes: qHTS cell viability counter screen (AID 1963580); further: nearly all actives have a fitted effect of over 45% in size
In short: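 Counter screen for cytotoxicity under metabolic activation: rat liver microsomes and NADPH, 0.5 mg/mL final each, added with compounds to p53RE-bla HCT-116 cells; 16 h at 37 C, then ATP luminescence read.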

[8] = cAMP Responsive Elements (CRE) small molecule agonists, cell-based qHTS assay (AID 1963590)
In short: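 HEK 293T cells stably bearing CRE-bla were plated at 2,000 cells per well and rested 18 h. Compounds, positive controls or DMSO were added for 3 h at 37 C. LiveBLAzer B/G substrate was then loaded for 2 h at room temperature.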

[9] = biological target: Beta-2 adrenergic receptor (Homo sapiens) (UniProt P07550); assay: Adrenergic beta2 receptor (ADRB2) small molecule agonists, cell-based qHTS assay (AID 1963593);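 further: CHO cells stably overexpressing human ADRB2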
Beta-2 adrenergic receptor (Homo sapiens), sequence (P07550 whole entry, looked up): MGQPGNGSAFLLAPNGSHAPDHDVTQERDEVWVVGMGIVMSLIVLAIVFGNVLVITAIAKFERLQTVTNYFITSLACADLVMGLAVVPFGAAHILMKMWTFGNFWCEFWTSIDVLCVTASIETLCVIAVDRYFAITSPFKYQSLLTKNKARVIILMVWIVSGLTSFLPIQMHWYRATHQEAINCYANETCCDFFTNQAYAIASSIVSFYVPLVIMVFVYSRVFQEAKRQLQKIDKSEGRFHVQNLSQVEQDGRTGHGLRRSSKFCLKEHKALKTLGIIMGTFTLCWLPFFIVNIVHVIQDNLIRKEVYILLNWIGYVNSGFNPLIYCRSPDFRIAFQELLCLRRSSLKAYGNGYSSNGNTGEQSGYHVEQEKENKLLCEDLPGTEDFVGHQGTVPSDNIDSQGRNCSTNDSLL
In short: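 CHO cells stably over-expressing ADRB2 were plated overnight at 37C, then dosed with compounds plus a stimulation mix containing 100uM IBMX and 25uM Ro-20-1724 for 0.5hr at room temperature. cAMP was measured by HTRF competition, 1hr.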

[10] = biological target: D(2) dopamine receptor (Homo sapiens) (UniProt P14416); assay: Dopamine D2 receptor (DRD2) small molecule agonists, cell-based qHTS assay (AID 1963594); further: nearly all actives have a fitted effect of over 35% in size
D(2) dopamine receptor (Homo sapiens), sequence (P14416 whole entry, looked up): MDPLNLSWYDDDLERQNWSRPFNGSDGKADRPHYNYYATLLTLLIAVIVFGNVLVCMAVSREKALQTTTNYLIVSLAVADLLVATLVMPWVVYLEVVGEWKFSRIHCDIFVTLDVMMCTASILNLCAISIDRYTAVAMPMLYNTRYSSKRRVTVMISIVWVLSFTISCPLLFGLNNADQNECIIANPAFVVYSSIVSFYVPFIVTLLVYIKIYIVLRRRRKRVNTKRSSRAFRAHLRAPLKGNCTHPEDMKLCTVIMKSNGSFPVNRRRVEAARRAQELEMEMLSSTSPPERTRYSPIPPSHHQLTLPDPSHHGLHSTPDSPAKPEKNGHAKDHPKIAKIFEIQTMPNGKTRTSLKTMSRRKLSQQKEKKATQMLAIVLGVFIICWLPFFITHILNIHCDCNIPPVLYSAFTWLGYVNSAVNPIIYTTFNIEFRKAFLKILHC
In short: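 HEK293 cells stably expressing DRD2 were cultured 24 h at 37 C, then given Ro20-1724 (0.1 mM final) and compounds for 10 min at room temperature. NKH477 (200nM) was then added for 30 min. cAMP was read by HTRF.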

[11] = p53 small molecule agonists, cell-based qHTS assay with human liver microsomes: qHTS cell viability counter screen (AID 1963579); further: nearly all actives have a fitted effect of over 45% in size; further: potency means the concentration at half of the fitted maximal effect
In short: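 Cytotoxicity counter screen: p53RE-bla, 4,000 cells/well; 5 h settle, 37 C/5% CO2; cpd + HLM 0.5 mg/mL + NADPH 0.5 mg/mL (final); 16 h, 37 C; CellTiter-Glo, 30 min RT, luminescence.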

[12] = p53 small molecule agonists, cell-based qHTS assay (AID 1963582; active means well fitted activation curve with a large enough effect in the signal ratio in the repeat runs, not every such curve was filed as active; the % refers to the signal ratio)
In short: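 16 h compound exposure (37 C) of p53 response element–bla cells, preceded by 5 h recovery at 37 C/5% CO2; read-out via LiveBLAzer B/G FRET substrate, 2 h RT, fluorescence intensity.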

[13] = cAMP Responsive Elements (CRE) small molecule antagonists, cell-based qHTS assay (AID 1963591; active means well fitted inhibition curve with a large enough effect in the signal ratio in the repeat runs, not every such curve was filed as active; the % refers to the signal ratio)
In short: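 First, CRE-bla HEK293T cells settled 18 h at 37 C. Next, compound and 0.25 uM final NKH477 were applied for 3 h. Last, LiveBLAzer B/G substrate was loaded for 2 h at room temperature.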

[14] = biological target: Beta-2 adrenergic receptor (Homo sapiens) (UniProt P07550); assay: Adrenergic beta2 receptor (ADRB2) small molecule antagonists, cell-based qHTS assay (AID 1963592); further: series mostly up to about 92 µM; nearly all actives have a fitted effect of over 50% in size
In short: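 Assay format: CHO-ADRB2 cells, 18-20hr seeding at 37C/5% CO2, then compound plus 1nM isoproterenol agonist mix for 0.5hr RT. Homogeneous time-resolved fluorescence cAMP detection after 1hr, expressed as 665/615 nm ratio.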

[15] = biological target: D(2) dopamine receptor (Homo sapiens) (UniProt P14416); assay: Dopamine D2 receptor (DRD2) small molecule antagonists, cell-based qHTS assay (AID 1963595; active means well fitted inhibition curve with a large enough effect in the signal ratio in the repeat runs, with a control signal flat; the % refers to the signal ratio; further: potency means the concentration at half of the fitted maximal effect)
In short: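 Cells were plated and grown for 24 h at 37 °C. Ro20-1724 (0.1 mM final) went in first, then compound for 10 min. NKH477 (200 nM) with quinpirole (12 nM) followed for 30 min at RT, then HTRF detection reagents for 1 h.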

[16] = biological target: 5-hydroxytryptamine receptor 2A (Homo sapiens) (UniProt P28223); assay: 5-hydroxytryptamine receptor 2A (HTR2A) small molecule antagonists, cell-based qHTS assay (AID 1963586); further: nearly all actives have a fitted effect of over 45% in size
5-hydroxytryptamine receptor 2A (Homo sapiens), sequence (P28223 whole entry, looked up): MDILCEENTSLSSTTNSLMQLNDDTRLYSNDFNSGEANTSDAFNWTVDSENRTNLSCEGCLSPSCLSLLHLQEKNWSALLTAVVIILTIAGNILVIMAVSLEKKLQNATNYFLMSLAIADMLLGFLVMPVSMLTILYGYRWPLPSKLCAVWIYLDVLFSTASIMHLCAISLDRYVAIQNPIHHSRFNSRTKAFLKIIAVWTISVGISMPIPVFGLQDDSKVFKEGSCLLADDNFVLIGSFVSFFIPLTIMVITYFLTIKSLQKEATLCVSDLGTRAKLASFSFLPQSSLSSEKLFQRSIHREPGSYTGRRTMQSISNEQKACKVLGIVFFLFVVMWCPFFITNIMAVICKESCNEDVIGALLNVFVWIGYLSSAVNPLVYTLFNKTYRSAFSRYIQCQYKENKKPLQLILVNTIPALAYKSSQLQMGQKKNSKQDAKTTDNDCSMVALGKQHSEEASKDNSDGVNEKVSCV
In short: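 CHO cells stably expressing human HTR2A were plated for 18 h at 37 C, then loaded with calcium dye for 1 h. Compounds were preincubated 5 min at room temperature before DOI (4 nM solution) was added. Kinetic fluorescence was read for 3 min.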

[17] = biological target: 5-hydroxytryptamine receptor 2A (Homo sapiens) (UniProt P28223); assay: 5-hydroxytryptamine receptor 2A (HTR2A) small molecule agonists, cell-based qHTS assay (AID 1963587); further: nearly all actives have a fitted effect of over 30% in size; further: potency means the concentration at half of the fitted maximal effect
In short: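 HTR2A-CHO cells, plated 18 h at 37 C/5% CO2, dye-loaded 1 h at 37 C; compounds in DMSO added by pin tool (agonist mode). Intracellular calcium flux read as kinetic fluorescence on FDSS over 2 min at 1 s intervals.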

[18] = biological target: Muscarinic acetylcholine receptor M1 (Homo sapiens) (UniProt P11229); assay: Cholinergic receptor muscarinic 1 (CHRM1) small molecule antagonists, cell-based qHTS assay (AID 1963588); further: nearly all actives have a fitted effect of over 40% in size
Muscarinic acetylcholine receptor M1 (Homo sapiens), sequence (P11229 whole entry, looked up): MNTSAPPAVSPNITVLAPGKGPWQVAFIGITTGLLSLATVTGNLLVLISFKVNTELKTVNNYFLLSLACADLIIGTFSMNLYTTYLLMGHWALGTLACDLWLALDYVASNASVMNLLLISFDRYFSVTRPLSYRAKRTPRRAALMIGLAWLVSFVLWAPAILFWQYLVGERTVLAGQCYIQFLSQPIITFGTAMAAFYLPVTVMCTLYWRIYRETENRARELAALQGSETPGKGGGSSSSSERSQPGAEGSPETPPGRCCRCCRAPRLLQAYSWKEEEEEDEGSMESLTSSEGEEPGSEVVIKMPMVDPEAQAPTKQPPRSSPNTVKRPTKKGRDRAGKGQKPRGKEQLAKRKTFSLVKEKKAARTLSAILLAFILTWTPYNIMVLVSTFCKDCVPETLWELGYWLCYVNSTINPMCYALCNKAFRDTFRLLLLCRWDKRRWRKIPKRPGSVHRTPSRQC
In short: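 Compounds were tested at 15 concentrations in three independent runs. Dye-loaded CHRM1-CHO cells were exposed 5 min at room temperature before stimulation by acetylcholine added at 50nM. Intracellular calcium was read kinetically on FDSS for 3 min.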

[19] = p53 small molecule agonists, cell-based qHTS assay: qHTS cell viability counter screen (AID 1963581); further: nearly all actives have a fitted effect of over 45% in size; further: potency means the concentration at half of the fitted maximal effect
In short: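 ATP content measured by luminescence in HCT-116 p53RE-bla cells treated 16 h at 37 C, same wells as the reporter screen.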

[20] = biological target: Muscarinic acetylcholine receptor M1 (Homo sapiens) (UniProt P11229); assay: Cholinergic receptor muscarinic 1 (CHRM1) small molecule agonists, cell-based qHTS assay (AID 1963589); further: nearly all actives have a fitted effect of over 35% in size
In short: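 Homogeneous fluorescence calcium flux, agonist mode. Human M1-expressing CHO cells; compound dosed at 15 concentrations, three independent runs; signal sampled every 1 sec.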

Measured: Potency

Clc1ccc(CO/N=C(\Cn2ccnc2)c2ccc(Cl)cc2Cl)c(Cl)c1
active: [1] 23.7 µM
inactive: [2] | [3] | [4] | [5] | [6] | [7] | [8] | [9] | [10]

C[C@]12CC[C@@H](O)C[C@@H]1CC[C@@H]1[C@@H]2CC[C@]2(C)C(=O)CC[C@@H]12
not listed: [6] | [9] | [16] | [17] | [18] | [19] | [20]
inactive: all other assays above

IC(I)=C(I)I
inactive: [2] | [3] | [4] | [5] | [16] | [17] | [18] | [10]
active: [1] 27.3 µM | [11] 16.2 µM | [15] 54.5 µM

C[C@H]1[C@H](c2ccc(Cl)cc2)SC(=O)N1C(=O)NC1CCCCC1
not listed: [5] | [8] | [11] | [12]
inactive: all other assays above

Cn1sc(Cl)cc1=O
active: [17] 54.9 µM
not listed: [6] | [7] | [10]
inactive: all other assays above

NC(=S)C(N)=S
not listed: [5] | [9] | [12]
inactive: all other assays above

CC(O)(CS(=O)(=O)c1ccc(F)cc1)C(=O)Nc1ccc(C#N)c(C(F)(F)F)c1 (configuration not stated)
not listed: [8] | [9] | [11] | [15] | [16] | [17] | [18] | [20]
inactive: all other assays above

COP(=O)(OC)SCn1c(=O)oc2cc(Cl)cnc21
not listed: [6] | [8] | [11] | [12] | [13] | [17] | [19]
inactive: all other assays above

CC1CCC(C(C)C)C(OC(=O)c2ccccc2N)C1 (configuration not stated)
active: [1] 30.2 µM | [11] 35.8 µM | [19] 31.9 µM
not listed: [6] | [9] | [12] | [13] | [15] | [16] | [18]
inactive: all other assays above
